Reference: PubChem BioAssay (NCATS)
Values without a mark were called inactive.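 How the source made its calls, unless noted: active means compounds whose dose series gives a full or clear partial fitted curve of increased nuclear translocation; inconclusive means weak partial curve or effect only at the top dose; inactive means no dose-dependent translocation response.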 Records with an inconclusive call do not appear.

system: not listed separately; test: Stat Signaling Pathway (AID 446; active means well fitted curve in either direction with a large enough effect, not every such curve was filed as active;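 further: ME-180 cervical cancer cells given 40 pM IL-6 alongside compound; SIE-controlled beta-lactamase reporter measured as 460/530 nm FRET emission ratio; on the % scale 0 is the no-effect control and ±100 the full control effect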); details: ME-180 (cervical carcinoma) SIE beta-lactamase reporter, IL-6 stimulated, 5 h; series mostly up to 17.2 µM; activity, negative = inhibition: at the top concentration
How it was run: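 Emission at 460 and 530 nm (excitation 405 nm) reports SIE-controlled beta-lactamase in ME-180 cells. Cells received compound with 40 pM IL-6 for 5 hrs at 37 C; data scaled between 300 pM IL-6 and 125 nM JAK-inhibitor controls.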

SMILES | activity, negative = inhibition
CCCCSP1(=S)NCCCO1 (centres undefined) | -3.59%
CCc1nc(N2CCNCC2)c(C#N)c2c1CSC(C)(C)C2 | -7.88%
CCCSP1(=S)NCCCO1 (centres undefined) | -5.6%
CC(C)Cc1[nH]c(=O)c(C#N)c2c1CCC2 | -1.57%
O=C1C2CCN(CC2)[C@@H]1Cc1ccc2ccccc2c1O | 3.94%
COc1cccc(CN2CCN(C(=O)COc3ccc4ccccc4c3)CC2)c1 | -16.1%
CCOC(=O)[C@@]1(C#N)[C@@H]2C=CC(C(N)=O)=CN2[C@@H](C(N)=O)[C@@H]1c1cccc(Cl)c1 | -9.8%
c1ccc(Cn2ccnc2)cc1 | 3.62%
CC(=NCCO)c1c(O)n(C)c(=O)n(C)c1=O | 13.6%
CN(C)CCc1nn[nH]n1 | -0.771%
O=c1[nH]c(=O)n(CCc2ccccc2)c(O)c1C=NCCN1CCNCC1 | 2.53%
CCOCCN1CCC(OC(C)=O)C(C)C1 (centres undefined) | -0.337%
Cc1ccc2c(c1)[C@@H]1CN(C)CC[C@@H]1N2C(=O)Nc1cccc(C(F)(F)F)c1 | -4.28%
CN1C(=O)CN=C(c2ccc(Cl)cc2)c2cc(Cl)ccc21 | -6.62%
CCN(CC)CCCC(C)N=C(c1ccccc1)c1c(O)n(C)c(=O)n(C)c1=O (centres undefined) | 12.6%
CCC(=NCCOc1ccc(Cl)cc1)c1c(O)n(C)c(=O)n(C)c1=O | -28.9%
O=c1[nH]c(=O)n(Cc2ccco2)c(O)c1C=NCc1ccc2c(c1)OCO2 | 7.34%
C[N+]1(C)[C@@H]2CC(OC(=O)[C@@H](CO)c3ccccc3)C[C@@H]1[C@H]1O[C@H]12 (some centres undefined) | 11.7% [at 7.69 µM]
CCOC(=O)c1cc(C)n(CCc2cnc[nH]2)c1C | 2.7%
NCC1(c2ccc3c(c2)OCCO3)CCCC1 | 5.07%
Cn1c(O)c(C=NC2CCN(Cc3ccccc3)CC2)c(=O)n(C)c1=O | -6.63%
C[C@H]1CCC/C=C/C2C[C@H](O)CC2[C@H](O)/C=C/C(=O)O1 (some centres undefined) | -29.2%
O=c1[nH]c(=O)n(CCc2ccccc2)c(O)c1C=NCCCn1ccnc1 | 10.2%
CCC(=NCCN1CCCCC1)c1c(O)n(C)c(=O)n(C)c1=O | 2.16%

target: Glucocorticoid receptor (Homo sapiens) (UniProt P04150); test: GR-GFP Redistribution (AID 450); details: U2OS GR-GFP nuclear translocation, laser cytometry, 2 h; further: potency means the concentration at half of the fitted maximal effect
Sequence (P04150 whole entry, looked up): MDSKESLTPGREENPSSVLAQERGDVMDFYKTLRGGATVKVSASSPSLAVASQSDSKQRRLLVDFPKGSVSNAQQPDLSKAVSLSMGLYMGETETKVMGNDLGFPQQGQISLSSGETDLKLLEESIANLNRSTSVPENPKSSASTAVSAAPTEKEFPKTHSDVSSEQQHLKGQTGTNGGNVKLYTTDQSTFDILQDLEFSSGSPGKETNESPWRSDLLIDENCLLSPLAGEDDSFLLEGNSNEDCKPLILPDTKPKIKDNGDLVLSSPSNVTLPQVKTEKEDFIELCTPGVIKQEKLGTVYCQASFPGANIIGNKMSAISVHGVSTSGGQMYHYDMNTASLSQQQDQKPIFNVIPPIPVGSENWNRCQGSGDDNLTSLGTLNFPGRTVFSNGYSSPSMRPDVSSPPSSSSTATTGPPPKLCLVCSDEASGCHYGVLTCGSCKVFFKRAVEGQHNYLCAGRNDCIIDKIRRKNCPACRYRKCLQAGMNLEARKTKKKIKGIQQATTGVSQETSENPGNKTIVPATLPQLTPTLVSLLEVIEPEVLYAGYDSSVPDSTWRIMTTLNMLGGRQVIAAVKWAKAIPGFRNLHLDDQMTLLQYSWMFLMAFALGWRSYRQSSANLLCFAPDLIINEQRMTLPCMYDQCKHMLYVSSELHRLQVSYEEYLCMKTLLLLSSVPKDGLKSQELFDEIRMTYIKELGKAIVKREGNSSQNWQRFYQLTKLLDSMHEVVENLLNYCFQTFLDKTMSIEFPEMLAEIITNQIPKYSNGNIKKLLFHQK

SMILES | Potency [µM]
O=C(COc1ccc2ccccc2c1)N1CCN(C2CCN(Cc3ccccc3)CC2)CC1 | > 20.6
Cc1c(N=Cc2c(O)n(Cc3ccco3)c(=O)[nH]c2=O)c(=O)n(-c2ccccc2)n1C | > 20.6
CCOc1ccccc1-n1c(O)c(C=Nc2c(C)n(C)n(-c3ccccc3)c2=O)c(=O)[nH]c1=O | > 20.6
CC1(C)NCCN2C(=O)CSC21 (centres undefined) | > 20.6
OC(c1ccc(F)cc1)C(c1ccccc1)N1CCOCC1 (centres undefined) | > 20.6
CC(C)[C@H]1C(=O)N2CCC[C@H]2[C@]2(O)O[C@](NC(=O)[C@@H]3C=C4c5cccc6[nH]cc(c56)C[C@H]4N(C)C3)(C(C)C)C(=O)N12 | > 20.6
CCN(CC)c1ccc(N=Cc2c(O)n(-c3ccccc3C)c(=O)[nH]c2=O)cc1 | > 20.6
CC(C)(C)OC(=O)c1c(N)n(Cc2ccco2)c2nc3ccccc3nc12 | > 20.6
CCOc1ccccc1-n1c(O)c(C=Nc2ccc(N(CC)CC)cc2)c(=O)[nH]c1=O | > 20.6
CCCCc1nc(N2CCNCC2)c(C#N)c2c1CSC(C)(C)C2 | > 20.6
Cc1c(N=Cc2c(O)n(CCc3ccccc3)c(=O)[nH]c2=O)c(=O)n(-c2ccccc2)n1C | > 20.6
CCCCOCCCn1c(N)c(C(=O)OCCOC)c2nc3ccccc3nc21 | > 20.6
CCCCCCn1c(O)c(C=NC2CCN(Cc3ccccc3)CC2)c(=O)[nH]c1=O | > 20.6
C=CCOC(=O)C1=C(C)OC(N)=C(C#N)[C@@]12C(=O)N(CC(N)=O)c1ccccc12 | > 20.6
O=P(c1ccccc1)(c1ccccc1)N1CCCCC1 | > 20.6
CCCN(CC#CCO)CCC | > 20.6
CCCCSP1(=S)NCCCO1 (centres undefined) | > 20.6
CCc1nc(N2CCNCC2)c(C#N)c2c1CSC(C)(C)C2 | > 20.6
CCCSP1(=S)NCCCO1 (centres undefined) | > 20.6
CC(C)Cc1[nH]c(=O)c(C#N)c2c1CCC2 | > 20.6

SMILES | Potency [µM]
O=C1C2CCN(CC2)[C@@H]1Cc1ccc2ccccc2c1O | > 20.6
COc1cccc(CN2CCN(C(=O)COc3ccc4ccccc4c3)CC2)c1 | > 20.6
CCOC(=O)[C@@]1(C#N)[C@@H]2C=CC(C(N)=O)=CN2[C@@H](C(N)=O)[C@@H]1c1cccc(Cl)c1 | > 20.6
c1ccc(Cn2ccnc2)cc1 | > 20.6
CC(=NCCO)c1c(O)n(C)c(=O)n(C)c1=O | > 20.6
CN(C)CCc1nn[nH]n1 | > 20.6
O=c1[nH]c(=O)n(CCc2ccccc2)c(O)c1C=NCCN1CCNCC1 | > 20.6
CCOCCN1CCC(OC(C)=O)C(C)C1 (centres undefined) | > 20.6
Cc1ccc2c(c1)[C@@H]1CN(C)CC[C@@H]1N2C(=O)Nc1cccc(C(F)(F)F)c1 | > 20.6
CN1C(=O)CN=C(c2ccc(Cl)cc2)c2cc(Cl)ccc21 | > 20.6
CCN(CC)CCCC(C)N=C(c1ccccc1)c1c(O)n(C)c(=O)n(C)c1=O (centres undefined) | > 20.6
CCC(=NCCOc1ccc(Cl)cc1)c1c(O)n(C)c(=O)n(C)c1=O | > 20.6
O=c1[nH]c(=O)n(Cc2ccco2)c(O)c1C=NCc1ccc2c(c1)OCO2 | > 20.6
C[N+]1(C)[C@@H]2CC(OC(=O)[C@@H](CO)c3ccccc3)C[C@@H]1[C@H]1O[C@H]12 (some centres undefined) | > 46
CCOC(=O)c1cc(C)n(CCc2cnc[nH]2)c1C | > 20.6
NCC1(c2ccc3c(c2)OCCO3)CCCC1 | > 20.6
Cn1c(O)c(C=NC2CCN(Cc3ccccc3)CC2)c(=O)n(C)c1=O | > 20.6
C[C@H]1CCC/C=C/C2C[C@H](O)CC2[C@H](O)/C=C/C(=O)O1 (some centres undefined) | > 20.6
O=c1[nH]c(=O)n(CCc2ccccc2)c(O)c1C=NCCCn1ccnc1 | > 20.6
CCC(=NCCN1CCCCC1)c1c(O)n(C)c(=O)n(C)c1=O | > 20.6
